In PubChem BioAssay (NCI):
The panel holds about 79,000 compounds, 15% with a hit somewhere; the sample as a whole holds those more often. Calls of active or inactive are those of the source. Rule as the data show it: active = growth inhibition above about 70%; inactive = the rest. Where a SMILES comes first, the peptide text is derived from it.

How the values were obtained:
[1] = NCI Yeast Anticancer Drug Screen. Data for the rad50 strain (AID 155);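 also: 0% = growth of vehicle-only cultures of the same strain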; conditions: S. cerevisiae rad50 strain growth inhibition; at 50.0 µM; hits give high values
How it was run: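 DNA repair mutant yeast, compound exposure, growth read-out; inhibition is taken relative to vehicle.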

[2] = NCI Yeast Anticancer Drug Screen. Data for the mec2-1 strain (AID 157); conditions: S. cerevisiae mec2-1 strain, at 50.0 µM, hits give high values
How it was run: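 Compounds were applied to mec2-1 yeast cells. Their growth was then compared with that of vehicle-treated cultures to give growth inhibition.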

[3] = NCI Yeast Anticancer Drug Screen. Data for the sgs1 mgt1 strain (AID 161);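 also: 0% = growth of cultures given vehicle only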; conditions: S. cerevisiae sgs1 mgt1 strain, at 50.0 µM, hits give high values
How it was run: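 Percent growth inhibition was derived by comparing compound-exposed mutant yeast with vehicle-exposed cultures. The strain carries alterations in DNA damage repair.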

[4] = NCI Yeast Anticancer Drug Screen. Data for the cln2 rad14 strain (AID 165);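 also: 0% = growth equal to vehicle treated cultures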; conditions: S. cerevisiae cln2 rad14 strain, at 50.0 µM, hits give high values
How it was run: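 Strain: cln2 rad14 yeast, altered in cell cycle control and DNA damage repair. Read-out: growth inhibition vs vehicle.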

[5] = NCI Yeast Anticancer Drug Screen. Data for the bub3 strain (AID 167); conditions: S. cerevisiae bub3 mutant strain, at 50.0 µM, hits give high values
How it was run: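 In this screen, a yeast mutant lacking normal mitotic checkpoint function is challenged with compound. Relative growth versus vehicle gives the inhibition value.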

[6] = NCI Yeast Anticancer Drug Screen. Data for the mlh1 rad18 strain (AID 175); conditions: S. cerevisiae mlh1 rad18 strain growth inhibition; at 50.0 µM; hits give high values
How it was run: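 A repair-deficient yeast strain is exposed to test compound, and growth is scored relative to vehicle-treated controls.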

Measured: growth inhibition

O=S(=O)(O)CCCO
inactive: [1] 0.4% | [2] -44.3% | [3] -14.7% | [4] -1.05% | [5] -0.45% | [6] -2.4%

CC(C)CCN(CCCNc1c2c(nc3ccc(Cl)cc13)CCCC2)CCC(C)C
inactive: [1] -1.65% | [2] -9.4% | [3] -7.55% | [4] -34.4% | [5] -1.25% | [6] 4.95%

CCOC(=O)c1c(C)[nH]c(C)c1/C=C/C(=O)O
inactive: [1] 0.95% | [2] -5.1% | [3] -0.9% | [4] 1.45% | [5] 2.35% | [6] -0.8%

Oc1ccc2ccccc2c1CNC1CCCCC1
inactive: [1] -9.05% | [2] -18.9% | [3] -9.05% | [4] -26.1% | [5] 29.7% | [6] -26.6%

NC(=O)C1C2CC3C(C2)C31 (stereo unspecified)
inactive: [1] 2.9% | [2] 11.2% | [3] -1% | [4] -1% | [5] 3.4% | [6] 4.95%

N#CC1C=Cc2ccccc2N1C(=O)Oc1ccccc1 (stereo unspecified)
inactive: [1] 1.5% | [2] 14.3% | [3] 10.6% | [4] 18.6% | [5] -7.8% | [6] 16.6%

CCOC(=O)C1=C(Nc2ccc(Cl)c(Cl)c2)OC/C1=N\NC(=O)Cc1ccccc1
inactive: [1] -49.8% | [2] -22% | [3] -4.05% | [4] -12% | [5] -11.7% | [6] -35.4%

O=C1OC2C(O)COC2(O)C1(O)Cc1c[nH]c2ccccc12 (stereo unspecified)
inactive: [1] 14.1% | [2] -6.4% | [3] -5.45% | [4] 0.5% | [5] 3.35% | [6] -11.2%

CCNC(=O)OCCN(C)CCOC(=O)NCC
inactive: [1] -10% | [2] 9.55% | [3] -4.15% | [4] -20% | [5] -7.7% | [6] -0.7%

CC(CN1CCCC1)OC(=O)C(c1ccccc1)C1CCCC1 (stereo unspecified)
inactive: [1] 6.15% | [2] -20.9% | [3] 20.1% | [4] -50.2% | [5] -4.85% | [6] -14.2%

Nc1ccc(/C=C/C(=O)O)cc1
inactive: [1] -9.1% | [2] -6% | [3] 11.6% | [4] 10.8% | [5] 2.55% | [6] 9.95%

c1cc2c3c(cccc3c1)N1C(=N2)Sc2nc3ccccc3nc21
inactive: [1] 3.15% | [2] 13.5% | [3] -9.8% | [4] -5.2% | [5] 13.6% | [6] -3%

Clc1ccc(N=Cc2ccccc2Cl)cc1
inactive: [1] 34.8% | [2] 16.1% | [3] 25.2% | [4] -13.7% | [5] 42% | [6] 19.7%

CCOC1(NC(=O)N(C)C)C2CCCC21 (stereo unspecified)
inactive: [1] 3.4% | [2] -4.15% | [3] -0.1% | [4] -29.9% | [5] 2.1% | [6] -6.5%

CC(=O)c1ccc(O)c(C=O)c1O
inactive: [1] 11.7% | [2] 9.3% | [3] 27.1% | [4] 2.65% | [5] -2.9% | [6] 31.9%

CC(=O)Nc1ccc(/C=c2\sc3nnc(CCC(=O)Nc4ccccc4Cl)n3c2=O)cc1
inactive: [1] -16.4% | [2] -17.7% | [3] -20.1% | [4] 7.6% | [5] 7.1% | [6] -9.55%

COC12COC(=O)C1C(c1ccc3c(c1)OCO3)c1cc3c(cc1O2)OCO3 (stereo unspecified)
inactive: [1] 21.8% | [2] -0.6% | [3] 11.5% | [4] 8.95% | [5] 17.4% | [6] -4.7%

OC(CBr)CBr
inactive: [1] 1.8% | [2] -7.45% | [3] 0.4% | [4] -42.8% | [5] -3.05% | [6] 9.9%

N#CC(C#N)=C1c2ccccc2Sc2ccccc21
inactive: [1] -18.6% | [2] -0.35% | [3] -2.05% | [4] -21.3% | [5] -11.5% | [6] -22.2%

CC(=O)Nc1ccc(C2SCc3nc4ccccc4n32)cc1 (stereo unspecified)
inactive: [1] -21.5% | [2] -11.1% | [3] -32.5% | [4] -34.2% | [5] -24.9% | [6] -48.8%

CC1CC2(CCC1OCc1ccccc1)OCCO2 (stereo unspecified)
inactive: [1] 0.25% | [2] -6.85% | [3] -2.3% | [4] 2.2% | [5] 13.3% | [6] -1.7%

CC(=O)N(C)c1ccccc1O
inactive: [1] 6.6% | [2] -10.1% | [3] -14.6% | [4] -33.2% | [5] 10.2% | [6] -19.9%

CCNC1=C(C(=O)OCC)C(=O)CO1
inactive: [1] 34% | [2] 15.9% | [3] 24.2% | [4] 9.95% | [5] 0.3% | [6] -0.1%

CC(=O)Nc1ccc(Cc2ccc(O)cc2)cc1
inactive: [1] 1.55% | [2] 6.65% | [3] -3.75% | [4] -31.1% | [5] -3.55% | [6] -1.45%

C[n+]1c(-c2ccc(/C=N/NC(=O)C(=O)N/N=C/c3ccc(-c4cn5ccsc5[n+]4C)cc3)cc2)cn2ccsc21
active: [1] 85.5% | [2] 88% | [3] 86.8% | [4] 76.6% | [5] 88.7% | [6] 86.5%

CCOC(=O)CNc1c(OCc2ccccc2)c(=O)c1=O
inactive: [1] -8.05% | [2] -10.8% | [3] -18.1% | [4] -3.65% | [5] -16.2% | [6] 5.8%

[N-]=[N+]=NC1(Cc2ccccc2)C(=O)c2cccc3c2N(CCC3)C1=O (stereo unspecified)
inactive: [1] 4.25% | [2] 8.55% | [3] -0.65% | [4] 16.2% | [5] 25.7% | [6] -11.2%

CC(C)=NOC(CCOC(=O)c1ccccc1)COC(=O)c1ccccc1 (stereo unspecified)
inactive: [1] -13.6% | [2] 0.1% | [3] -1.35% | [4] -10.4% | [5] -11.8% | [6] 7.75%

Cc1ccc(/C=C(/C#N)C(N)=O)cc1
inactive: [1] 11.2% | [2] 0.05% | [3] 21.4% | [4] 17.6% | [5] 12.5% | [6] 29.9%

Cc1cc(N=Nc2c(O)c3ccccc3[nH]c2=O)ccc1N=Nc1ccc(C(=O)O)cc1
inactive: [1] 1.65% | [2] -9.15% | [3] 3.5% | [4] 1.1% | [5] -14.1% | [6] -8.05%

Cc1cc(OCCCC[N+](C)(C)Cc2ccc(Br)o2)c(C(C)C)cc1Cl
active: [1] 99.5% | [2] 99.5% | [3] 99.2% | [4] 99.3% | [5] 99.2% | [6] 99.3%

Cc1cc(-c2ccc(Cl)cc2)c(C#N)c(=S)n1C1OC(CO)C(O)C(O)C1O (stereo unspecified)
inactive: [1] -19.4% | [2] -11% | [3] -5.3% | [4] 2.8% | [5] -2.95% | [6] 2.8%

CCCCCCCCCc1cc[n+](C2=C([O-])C3=C(C(=O)C2=O)C2c4ccccc4C3c3ccccc32)cc1
active: [3] 80.5%
inactive: [1] 43.8% | [2] 50.6% | [4] 46% | [5] 53.9% | [6] 60.3%

NC(=S)N/N=C(\c1ccccc1)c1cccc2ccccc12
inactive: [1] 5.1% | [2] 50.7% | [3] 59% | [4] -35.3% | [5] 58.5% | [6] 33.5%

CC(C)(C)OC(=O)NC(CCC(=O)OCc1ccccc1)C(=O)NCCCO (stereo unspecified)
inactive: [1] -11.8% | [2] -35.3% | [3] 8.4% | [4] -9.35% | [5] -15.7% | [6] 9.8%

O=C(NNc1ccccc1OCc1ccccc1)C(F)(F)F
inactive: [1] -0.25% | [2] -20.3% | [3] 0.35% | [4] 39.8% | [5] 27% | [6] 11.2%

CCCCCC/C(CC(=O)CCC(=O)NCCc1ccccc1)=N\NC(=O)c1ccc2ccccc2c1O
inactive: [1] 25% | [2] 20.2% | [3] 32.6% | [4] -49.2% | [5] 2.5% | [6] 45.5%

CC(C)CC(N)C(=O)NC(C)C(=O)NC(CC(C)C)C(=O)O (stereo not drawn) (H-Leu-Ala-Leu-OH; configuration not given here)
inactive: [1] 5.95% | [2] 21.4% | [3] 10.9% | [4] 1.9% | [5] 0.5% | [6] -3.1%

CCCC(NC(=O)CN)C(=O)O (stereo unspecified)
inactive: [1] 14.8% | [2] 19.1% | [3] 2% | [4] -50% | [5] -29.4% | [6] 6.5%

C=C1CC(C2CCC(C)(C)C2)OC1=O (stereo unspecified)
inactive: [1] 13.7% | [2] 8% | [3] 9.15% | [4] 17.3% | [5] 2.15% | [6] -0.8%

O=C(n1[nH]c(=O)n(-c2ccc([N+](=O)[O-])cc2)c1=O)C(Cl)(Cl)Cl
inactive: [1] 7.9% | [2] -15.3% | [3] 22.5% | [4] 7.6% | [5] 12.7% | [6] -28.9%
